# Bioassay records (PubChem)
# The full list was thinned out, with hits kept by preference.
# Tg IFNy HTS = inhibitors of Toxoplasma gondii growth with IFN-gamma | Toxoplasma gondii growth in IFN-gamma-treated host cells; stronger effect = lower value | activity change, negative = inhibition, % (test concentration not listed) | 69,000 tested, 3.8% active | AID 1259416; in the data active = activity change below about -70%, passing the limit was not always enough;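 also: host cells are HeLa cells infected with Toxoplasma gondii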
# * = called active by the depositor; i = inactive; ! = a repeat was not active.
SMILES,Tg IFNy HTS
COc1ccc(-c2ccc(OC)cc2C(=O)NC(C)Cc2ccccn2)cc1 (configuration not stated),3.9
COc1ccc(-c2ccc3ncc4c(c3c2)n(-c2ccc(N3CCNCC3)c(C(F)(F)F)c2)c(=O)n4C)cn1,-89.7*
O=C(NCCc1csc(-c2cccc(F)c2)n1)c1cccc(Br)c1,-81.3*
Cc1cc(SCc2ccc(C(=O)O)cc2)nc(SCc2ccc(Cl)cc2)n1,38.3
CC1CCN(S(=O)(=O)c2ccc3c(ccc(=O)n3CC(=O)NCCC3=CCCCC3)c2)CC1,-76.6*
COCCn1c(C)cc(-c2csc(N)n2)c1C,23.8
CCOc1ccccc1C(=O)Nc1ccc(-c2nc(Cn3nc(C)c(C)c3C)c(C)o2)cc1,1.4
CS(=O)(=O)N(CCCC(=O)NCc1ccco1)c1cc(Cl)ccc1Cl,98.6
CCNC(=O)c1c2c(NC(C)C)ncnc2n2ccccc12,-3.0
c1cc(CN2CC[C@@H]3[C@@H]2CCN3c2nncs2)co1,4.5
CC(C)NC(=O)N1CCn2c(CN3CCN(C)CC3)cnc2C1,-4.6
CC(=O)N1CCC(C(=O)NCc2ccccc2)(N(C(=O)c2ccc(C)cc2)c2ccc(C(C)C)cc2)CC1,-97.5*
COc1cc2nc(N3CCCN(C)CC3)nc(NC3CCN(Cc4ccccc4)CC3)c2cc1OC,-87.7*
O=C(O)[C@H]1C[C@H](C(=O)N2CCOCC2)CN(Cc2cc3ccccc3o2)C1,-13.0
Cc1cc(CC(C)Nc2nc(-c3cccnc3)nc3c2cnn3C)n[nH]1 (configuration not stated),-20.5
COc1ccccc1CNc1nc(-c2nnc(-c3cccc(C)c3)o2)nc2ccccc12,-89.8*
CN(C)C(=O)N1CCCC2(CCN(S(=O)(=O)c3cn(C)cn3)C2)C1 (configuration not stated),i
C=CCN1C(=O)CCCC12CCCN(C(=O)c1ccc3ncccc3c1)C2 (configuration not stated),15.0
COc1cccc(-c2nc3c(s2)CN(C(=O)Nc2ccc(OC)c(OC)c2)CC3)c1,19.0
O=C1C2C3C=CC(O3)C2C(=O)N1OCc1c(F)cccc1Cl (configuration not stated),41.8
CC(NC(=O)c1cnn2ccn(C)c12)c1cn2ncsc2n1 (configuration not stated),8.6
COc1ccc2c(c1)CCC/C2=N\NC(N)=S,-99.1*
CCCNC(=O)N(C)C[C@@H]1Oc2cc(C#C[C@H](C)O)ccc2S(=O)(=O)N([C@H](C)CO)C[C@H]1C,-69.9
CC(C)Sc1ccccc1C(=O)NCc1ccccn1,22.0
Cc1cc(NC(=O)COC(=O)C2C3CC4OC(=O)C2C4C3)no1 (configuration not stated),-4.2
SMILES,Tg IFNy HTS
Clc1ccccc1CNc1nc(-c2nnc(-c3ccccc3)o2)nc2ccccc12,-48.7
O=S(=O)(Cc1nc(-c2ccsc2)no1)c1ccc(Cl)cc1,-29.7
O=C(COc1ccc(Cl)cc1)Nc1c[nH]c(=O)[nH]c1=O,-106.2*
Cn1cccc1C(=O)N1CCC2(CC1)Cc1ccccc1CNC2=O,0.2
COc1ccccc1N1CCN(C(=S)c2ccccc2OC(F)(F)F)CC1,-27.5
Cc1ccc(-c2nc(CN3CCN(C(=O)NC4CCCCC4)CC3)c(C)o2)cc1,-2.2
CCc1ccccc1NC(=O)N1CCC2(CC1)NC(=O)c1ccc(Cl)cc1N2CC,1.9
O=C(CSc1nc2ccccc2o1)c1ccc2c(c1)OCCO2,51.5
CCCCN(C)C(=O)c1ncn2c(C3CCN(C(=O)C4CCCC4)CC3)ccnc12,-0.7
Cc1ccc(CN(Cc2cc3cccc(C)c3[nH]c2=O)C(=O)c2ccco2)cc1,-79.3*
COc1ccc2[nH]c3c(c2c1)CCNC3C1CC=C(C)CC1 (configuration not stated),-84.0*
Cc1ccc(-c2cc(C3CCN(C(=O)c4cnn(C)c4)C3)[nH]n2)cc1 (configuration not stated),2.9
Cn1cnnc1C1CCN(C(=O)CC2COCCN2)CC1 (configuration not stated),-2.1
CC(C)C[C@H](NC(=O)[C@@H](O)[C@H](N)Cc1ccccc1)C(=O)O,10.1
